Measured values from PubChem BioAssay AID1159580 (chemical genetic matrix, 2015).
Values joined by “and” are separate entries in the source; they are usually repeats but may differ in a detail not shown here. Identical values can stand only once. About 2,000 (36%) of roughly 5,500 compounds were called active. Not shown: some 18% with an inconclusive outcome. Rule as the data show it: active = normalized growth mostly below about 0.91 (no sharp cut-off); inconclusive = no clear call, values can overlap the other calls; inactive = mostly above about 0.92. This is one part of the list.

Test: chemical genetic growth profiling, strain panel (AID 1159580);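 also: tested at 20 µM; growth read once vehicle control cultures reached saturation at 30 °C; 1 = growth at the plate median or of vehicle wells; lower values mean less growth of the strain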
Settings: S. cerevisiae deletion strains, growth OD

Measured: normalized growth

O=c1ccc2ccccc2o1
inactive: locus YAL013W, strain DEP1, hits give low values 1.02 | locus YAL021C, strain ccr4, hits give low values 1.01 | locus YAL026C, strain drs2, hits give low values 0.993 | locus YAL030W, strain snc1, hits give low values 0.99 | locus YBL061C, strain skt5, hits give low values 0.988 | locus YBR009C, strain hhf1, hits give low values 0.939 | locus YBR021W, strain FUR4, hits give low values 1 | locus YBR023C, strain chs3, hits give low values 0.996 | locus YBR171W, strain sec66, hits give low values 0.974 | locus YBR229C, strain ROT2, hits give low values 1.02 | locus YBR231C, strain swc5, hits give low values 0.964 | locus YBR279W, strain paf1, hits give low values 0.999 | locus YCL011C, strain gbp2, hits give low values 0.993 | locus YCL016C, strain dcc1, hits give low values 1.03 | locus YCL029C, strain bik1, hits give low values 0.992 | locus YCL069W, strain vba3, hits give low values 0.98 | locus YCR088W, strain abp1, hits give low values 0.982 | locus YDL005C, strain med2, hits give low values 0.976 | locus YDL035C, strain GPR1, hits give low values 1.01 | locus YDL040C, strain nat1, hits give low values 0.984 | locus YDL074C, strain BRE1, hits give low values 1.01 | locus YDL101C, strain DUN1, hits give low values 1.03 | locus YDL134C, strain PPH21, hits give low values 1.03 | locus YDL185W, strain tfp1, hits give low values 0.982 | locus YDL192W, strain arf1, hits give low values 0.988 | locus YDR001C, strain nth1, hits give low values 0.978 | locus YDR069C, strain doa4, hits give low values 0.987 | locus YDR101C, strain arx1, hits give low values 0.968 | locus YDR137W, strain rgp1, hits give low values 0.968 | locus YDR150W, strain NUM1, hits give low values 1 | locus YDR159W, strain sac3, hits give low values 0.945 | locus YDR162C, strain NBP2, hits give low values 1.04 | locus YDR195W, strain ref2 0.991 | locus YDR297W, strain sur2, hits give low values 0.973 | locus YDR318W, strain mcm21, hits give low values 1.01 | locus YDR334W, strain swr1, hits give low values 0.926 | locus YDR335W, strain msn5, hits give low values 0.985 | locus YDR388W, hits give low values 0.988 | locus YDR392W, strain spt3, hits give low values 0.956 | locus YDR502C, strain sam2, hits give low values 0.963 | locus YEL003W, strain gim4, hits give low values 0.957 | locus YEL037C, strain rad23, hits give low values 0.977 | locus YEL061C, strain CIN8 (second series), hits give low values 0.954 | locus YEL061C, strain CIN8, hits give low values 1.01 | locus YER015W, strain faa2, hits give low values 0.991 | locus YER016W, strain bim1, hits give low values 0.986 | locus YER110C, hits give low values 0.989 | locus YER111C, strain swi4, hits give low values 0.982 | locus YER155C, strain BEM2 (second series), hits give low values 0.937 | locus YER155C, strain BEM2, hits give low values 1.02 | locus YER167W, strain BCK2, hits give low values 1.02 | locus YFR010W, strain ubp6, hits give low values 0.93 | locus YGL078C, strain dbp3, hits give low values 0.992 | locus YGL086W, strain mad1, hits give low values 0.981 | locus YGL167C, strain pmr1, hits give low values 0.972 | locus YGL173C, strain kem1, hits give low values 0.973 | locus YGL227W, strain vid30, hits give low values 0.969 | locus YGL240W, strain doc1, hits give low values 0.958 | locus YGL248W, strain PDE1, hits give low values 1.04 | locus YGL253W, strain hxk2, hits give low values 1.01 | locus YGR135W, strain pre9, hits give low values 0.988 | locus YGR252W, strain gcn5, hits give low values 1.02 | locus YHR013C, strain ard1, hits give low values 1.05 | locus YHR027C, strain rpn1, hits give low values 0.975 | locus YHR030C, strain SLT2, hits give low values 1.02 and 0.992 | locus YHR079C, strain IRE1 (second series), hits give low values 0.999 | locus YHR079C, strain IRE1, hits give low values 0.957 | locus YHR094C, strain hxt1, hits give low values 0.989 | locus YHR129C, strain ARP1, hits give low values 1.02 | locus YHR142W, strain chs7, hits give low values 1.03 | locus YHR200W, strain rpn10, hits give low values 0.978 | locus YIL066C, strain RNR3, hits give low values 1.02 | locus YIL073C, strain SPO22, hits give low values 0.985 | locus YIL125W, strain kgd1, hits give low values 1.01 | locus YIR030C, strain dcg1, hits give low values 0.992 | locus YJL092W, strain hpr5, hits give low values 0.996 | locus YJL095W, strain BCK1 (second series), hits give low values 0.978 | locus YJL095W, strain BCK1, hits give low values 1.06 and 0.982 | locus YJL115W, strain asf1, hits give low values 0.972 | locus YJL129C, strain trk1, hits give low values 0.985 | locus YJL134W, strain LCB3, hits give low values 1.01 | locus YJL154C, strain vps35, hits give low values 0.978 | locus YJL164C, strain tpk1, hits give low values 0.977 | locus YJL166W, strain qcr8, hits give low values 0.956 | locus YJL168C, strain set2, hits give low values 0.995 | locus YJL187C, strain SWE1 (second series), hits give low values 1.02 | locus YJL187C, strain SWE1, hits give low values 0.982 | locus YJR043C, strain POL32, hits give low values 1.02 | locus YJR066W, strain TOR1, hits give low values 0.945 | locus YKL009W, strain mrt4, hits give low values 1.12 | locus YKL068W, hits give low values 1.01 | locus YKL085W, strain MDH1 (second series), hits give low values 1.01 | locus YKL085W, strain MDH1, hits give low values 1.01 | locus YKL160W, strain elf1, hits give low values 1.02 | locus YKL190W, strain CNB1, hits give low values 1.02 | locus YKR001C, strain vps1, hits give low values 0.979 | locus YKR026C, strain gcn3, hits give low values 0.972 | locus YKR091W, strain srl3, hits give low values 0.983 | locus YLL001W, strain dnm1, hits give low values 0.981 | locus YLL026W, hits give low values 0.99 | locus YLL041C, strain sdh2, hits give low values 0.998 | locus YLR027C, strain aat2, hits give low values 0.993 | locus YLR039C, strain RIC1, hits give low values 1.03 | locus YLR058C, strain SHM2, hits give low values 1.03 | locus YLR102C, strain apc9, hits give low values 0.987 | locus YLR113W, strain HOG1, hits give low values 0.999 | locus YLR221C, strain rsa3, hits give low values 0.952 | locus YLR258W, strain gsy2, hits give low values 1.01 | locus YLR262C, strain YPT6 (second series), hits give low values 0.965 | locus YLR262C, strain YPT6, hits give low values 1.03 | locus YLR268W, strain sec22, hits give low values 0.961 | locus YLR320W, strain mms22, hits give low values 0.951 | locus YLR330W, strain CHS5, hits give low values 1.03 | locus YLR342W, strain FKS1 (second series), hits give low values 1.01 | locus YLR342W, strain FKS1, hits give low values 1 | locus YLR357W, strain rsc2, hits give low values 1.04 | locus YLR370C, strain arc18, hits give low values 1 | locus YLR371W, strain rom2, hits give low values 0.976 | locus YLR384C, strain iki3, hits give low values 0.992 | locus YLR418C, strain cdc73, hits give low values 1.03 | locus YML016C, strain PPZ1, hits give low values 1.02 | locus YML032C, strain rad52, hits give low values 0.999 | locus YML120C, strain ndi1, hits give low values 0.95 | locus YML124C, strain tub3, hits give low values 0.994 | locus YMR058W, strain fet3, hits give low values 0.983 | locus YMR078C, strain ctf18, hits give low values 0.989 | locus YMR125W, strain sto1, hits give low values 0.998 | locus YMR129W, hits give low values 0.989 | locus YMR205C, strain PFK2, hits give low values 0.955 | locus YMR223W, strain ubp8, hits give low values 1.04 | locus YMR231W, strain pep5, hits give low values 0.971 | locus YMR307W, strain GAS1, hits give low values 1.06 | locus YNL067W, strain RPL9B, hits give low values 1.02 | locus YNL071W, strain lat1, hits give low values 0.958 | locus YNL183C, strain NPR1, hits give low values 0.949 | locus YNL209W, strain ssb2, hits give low values 0.978 | locus YNL233W, strain BNI4, hits give low values 1.02 | locus YNL248C, strain rpa49, hits give low values 0.995 | locus YNL250W, strain rad50, hits give low values 1.01 | locus YNL271C, strain bni1, hits give low values 0.993 | locus YNL298W, strain CLA4, hits give low values 0.993 | locus YNL307C, strain MCK1, hits give low values 0.997 | locus YNL322C, strain KRE1 (second series), hits give low values 0.98 | locus YNL322C, strain KRE1, hits give low values 1.02 | locus YNR049C, strain mso1, hits give low values 0.993 | locus YNR052C, strain pop2, hits give low values 1.01 | locus YOL012C, strain htz1 1.37 | locus YOL147C, strain pex11, hits give low values 0.99 | locus YOR001W, strain rrp6, hits give low values 0.935 | locus YOR061W, strain CKA2, hits give low values 1.02 | locus YOR069W, strain VPS5, hits give low values 1.01 | locus YOR070C, strain gyp1, hits give low values 0.994 | locus YOR080W, strain dia2, hits give low values 0.981 | locus YOR083W, strain WHI5, hits give low values 0.972 | locus YOR106W, strain vam3, hits give low values 0.998 | locus YOR136W, strain idh2, hits give low values 0.982 | locus YOR144C, strain elg1, hits give low values 0.99 | locus YOR184W, strain ser1, hits give low values 0.985 | locus YOR231W, strain MKK1, hits give low values 0.988 | locus YOR265W, strain rbl2, hits give low values 0.987 | locus YOR270C, strain vph1, hits give low values 0.981 | locus YOR290C, strain snf2, hits give low values 1.01 | locus YOR316C, strain cot1, hits give low values 1 | locus YPL051W, strain arl3, hits give low values 1.03 | locus YPL055C, strain LGE1, hits give low values 1.02 | locus YPL078C, strain atp4, hits give low values 1.03 | locus YPL106C, strain sse1, hits give low values 0.988 | locus YPL240C, strain hsp82, hits give low values 0.983 | locus YPL256C, strain CLN2, hits give low values 1 | locus YPR119W, strain clb2, hits give low values 0.992 | locus YPR141C, strain kar3, hits give low values 0.999 | locus YPR163C, strain tif3, hits give low values 1 | locus YPR167C, strain met16, hits give low values 1.03 | strain wtn01, hits give low values 0.962
